Screening data from PubChem.
Only a selection was taken, and hits are over-represented in it overall.
Pf Dd2 inh: blocks in vitro growth of P. falciparum Dd2 | Potency, µM (titrated, usually from 28.9 µM), for the others: at the top dose activity, negative = inhibition, actives largely listed as inhibitors | P. falciparum Dd2 growth, SYBR Green, 72 h | AID 1347417 | 120,000 tested, 4.3% active; active means well fitted inhibition curve with a large enough effect;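 further: plate controls were DMSO vehicle for no effect and reference drug for full effect; nearly all actives have a fitted effect of over 65% in size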
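Infected erythrocytes (Dd2, 0.3% parasitemia, 2.5% hematocrit final) are added to compound in RPMI-1640/Albumax II medium, grown 72 h at 37C in low oxygen, then lysed with saponin/Triton-X containing SYBR Green and read by fluorescence.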
An asterisk follows results filed as active; i = inactive; [ ] = dose if it differs, or a comment. Potency means the concentration at half of the fitted maximal effect.

SMILES	Pf Dd2 inh
c1c(CN2CCCN(CCCN3CCCC3)CC2)nn2c1CNCC2	-5%
CC(C)N1CC2CCC(C1)N2Cc1cccc(Cl)c1	-5%[44.1 µM]
O=C(CSc1ccccn1)NCc1cccnc1N1CCOCC1	1%
CCCC(=O)Nc1ccc2nc(SCc3ccc(C)cc3)sc2c1	8.9µM*
CCCc1nnc(C[C@@H]2C[C@@H](C(C)C)[C@H](CN3CCC(CO)CC3)C=C2C)o1	10µM*
CC(C)C1=NOC2(CCN([S+](=O)([O-])c3cccc(C(F)(F)F)c3)C2)C1 (stereo not given)	-6%
CCOC(=O)c1cccc(NC(=O)N2CC=C(c3c[nH]c4ccccc34)CC2)c1	6.3µM*
COc1ccc(-c2cc3ccc(O)c(CN4CCCCC4C)c3oc2=O)cc1OC (stereo not given)	7.1µM*
Cc1cc2c(c(=O)n(-c3ccc(F)cc3)c(=O)n2CC(=O)Nc2ccccc2C(F)(F)F)n1C	41%
CC(C)NC(=O)N1CCC(OCCOc2cccnc2)CC1	63%
COc1cc(Cl)cc(CN2CCC3(CCCNC3)C2)c1OC (stereo not given)	8.9µM*
CN1CCC(N[C@H]2CC(C)(C)[C@@H]3C[C@@](C)(O)CC[C@]23CCC(=O)NCc2cccnc2)CC1	17%
Cn1ncc(CN2CC[C@@H](c3ccc4c(c3)OCO4)[C@H](O)C2)c1C1CC1	-23%
CCC(C)NC(=O)Cn1c(-c2cccs2)cc2cc(Cl)ccc21 (stereo not given)	-11%
COCCc1nncn1C1CCN(S(=O)(=O)c2ccc(F)cc2)CC1	13%
COc1ccc(S(=O)(=O)N2CCCC(Cn3c(C4CC4)nc4cccnc43)C2)cc1 (stereo not given)	i
Cc1ccsc1CN(C)Cc1c(C)n(C)n(-c2ccccc2)c1=O	4%
Cc1ccc(NC(=O)Cn2c(=O)oc3cc(S(=O)(=O)N4CCCCC4)ccc32)c(C)c1	-4%
CCN(Cc1ccccc1)C(=O)CCc1nc(C2CCCN2S(C)(=O)=O)no1 (stereo not given)	-5%
CCc1nc(-c2c3n(c(=O)n(CC(=O)Nc4ccc(Cl)cc4F)c2=O)CCCC3)no1	i
O=C(C1CCOCC1)N1CCCC(CCc2ccccc2C(F)(F)F)C1 (stereo not given)	-10%
COCCCNC(=O)C1(C)CN(Cc2ccccc2)Cc2ccc(NCC(C)C)nc21 (stereo not given)	-24%[44.1 µM]
COc1ccccc1OCc1nc2c(n1Cc1ccccc1)C(=O)N(Cc1ccccc1F)CCN2	i
COc1ccc(CCC(=O)NCCC2CCN(C(=O)Nc3cc(F)cc(F)c3)CC2)cc1	-18%
CCOc1ccccc1NC(=O)Cn1cccc1-c1nc(-c2ccc(F)cc2)no1	10µM*
SMILES	Pf Dd2 inh
Cc1ccc2[nH]c(CN3CCN(CC4CCN(C)CC4)CC3)cc(=O)c2c1	8%
Cc1cc(-n2nnnc2N2CCN(C(=O)Nc3ccc(C)c(F)c3)CC2)ccc1F	5µM*
Cc1nc(-c2ccncc2)ncc1C(C)NC(=O)C1=NN(C)C(=O)CC1 (stereo not given)	6%
COCCN1CC(CO)C2(CCN(C(=O)c3nccc4ccccc34)CC2)C1 (stereo not given)	6%
CN1CCC(Oc2ncccc2C(=O)N(C)C)C1 (stereo not given)	0%
O=C(CN1C(=O)NC(c2ccc(Cl)cc2)C2=C1COC2=O)Nc1cccc(F)c1 (stereo not given)	i
Fc1ccc(CN2CCCC3(CC(c4cccc(C(F)(F)F)c4)=NO3)C2)cc1 (stereo not given)	-16%
CC1=NOC2(CCN(Cc3ccc(C)cc3)CC2)C1	i
COc1ccc(C(=O)Nc2ncc(-c3ccc(OC)nc3)c3c2OCC3)cc1	-15%[44.1 µM]
CCCNC(=O)C[C@@H]1CCN(C(=O)c2ccnc(Cl)c2)C[C@@H]1CC	10%[44.1 µM]
CCCc1noc(-c2ccn3c(CNC(=O)c4ccc(F)cc4Cl)nnc3c2)n1	3.5µM*
Cc1ccc(NC(=O)Nc2nnc(N(CC(C)C)CC(C)C)s2)cc1Cl	-10%
CC(C)c1ccc(N2C(=O)N[C@@H]3CCN(C(=O)c4ccc(N(C)C)cc4)[C@@H]3C2=O)cc1	i
CN(C)C1CCN(Cc2cc3cc4c(cc3nc2-c2ccc(Cl)cc2)OCO4)C1 (stereo not given)	11µM*
O=C(CC1COCCN1)N(CCc1c[nH]c2ccccc12)C1CCCCC1 (stereo not given)	8.9µM*
Cn1nccc1CN1CCC2(C1)NC(=O)c1ccccc1O2 (stereo not given)	-4%[44.1 µM]
COc1cc(OC)c(NC(=O)c2ccc3c(c2)N(Cc2ccc(C)cc2)CCS3)cc1Cl	11µM*
CCOc1ccc(-c2cc(C(=O)N3CCN(c4cccc(C)c4)C(C)C3)c3ccccc3n2)cc1 (stereo not given)	-29%
Cc1cc(C(=O)N2CCCN(S(C)(=O)=O)C(c3ccccc3)CC(=O)NCC2)n(C)n1 (stereo not given)	10%
COc1ccc(-c2cc(N3CCC(NC(=O)c4cc(C)cc(C)c4)C3)n[nH]2)cc1 (stereo not given)	i
COCC(=O)N1CC[C@H]2CC(=O)N(CCc3cccc(OC)c3OC)CC[C@H]2C1	-15%[44.1 µM]
OCC1(CCCc2ccccc2)CCN(Cc2cccn2-c2nccs2)CC1	10µM*
COc1ccc(CCNc2nc(SCc3ccc(Cl)cc3)nc3ccccc23)cc1OC	-17%
Cn1cnc(C(=O)N2[C@@H]3CC[C@H]2CC(NC(=O)c2ccncc2)C3)c1 (stereo not given in full)	22%
Cn1c(CCNC(=O)c2ccccc2C2CCNC2)nc2ccccc21 (stereo not given)	-6%
SMILES	Pf Dd2 inh
CCOC(=O)c1c(C)oc2nc(C)nc(NCc3ccc(OC)cc3OC)c12	-1%
O=C(C[C@@H]1CCNC[C@@H]1Cc1cc(CN2CCCCC2)on1)NCc1cccs1	-16%[44.1 µM]
CC(=O)N1CCCC1c1nc2ccccc2n1Cc1ccc(F)cc1 (stereo not given)	23%
CCC(CC)N1C[C@@H](CO)[C@H](c2nc(CCOC)no2)C1	18%
C[S+](=O)([O-])N1Cc2ccccc2CC2(CCCN(Cc3ccccc3)C2)C1 (stereo not given)	-12%
COc1ccccc1C(=O)NC1CCN(c2cnn(CC3CC3)c(=O)c2)CC1	i
COc1ccc(C(=O)Nc2noc3ccccc23)cc1	6%
Cn1nc(-c2ccc3c(c2)OCCO3)nc1N1CCCCC1	i
O=c1c2cn[nH]c2nc(SCc2cccc(Br)c2)n1-c1ccc(Cl)cc1	9%
O=C1CCC2(C(=O)NCCc3ccccc3)CCCC=C2N1c1ccccc1 (stereo not given)	i
CC(=O)Nc1cccc(C(=O)N2CCC(n3cc(-c4nc(C(C)C)no4)nn3)C2)c1 (stereo not given)	211%
CCOc1cccc(C(=O)Nc2ccc(NC(=O)c3ccc(Br)cc3)cc2)c1	i
CN1CCN(Cc2nc(C3(O)CCN(CC4CCCCC4)CC3)cs2)CC1	10µM*
O=C(C1CC2(CCNCC2)CN1)N1CCCN(Cc2ccc(F)cc2)CC1 (stereo not given)	-18%
CCC(C)NC(=O)C1COC2(CCN(C(=O)c3cccc(OC)c3)CC2)N1C(=O)c1ccccc1 (stereo not given)	-27%
NCc1cccc(-c2cc(C(F)(F)F)ccc2Cl)c1	10µM*
Cc1ccc(C(=O)c2cn(Cc3ccccc3)c3ccccc3c2=O)cc1	i
O=C1CCN(S(=O)(=O)c2ccccc2)CCCN(C(=O)C2CCOCC2)CCN1	0%
